“And” between values parts separate entries of the source, which are not always exact repeats. Equal entries are not always repeated. Some compounds were tested as several samples or in several runs, with calls that do not always agree. The source made the active and inactive calls. How the source made its calls: active means hit-call score of the fitted dose curve at least 0.9, where 1 is the maximum; inactive means score below 0.9.
Assays:
[1] = ATG_M_61_CIS: Attagene CIS-FACTORIAL HepG2 Assay for M61 Transcription Factor (Internal Marker) (AID 2282937); conditions: HepG2 Attagene CIS-FACTORIAL M61 internal marker reporter; actives raise or lower the signal
Procedure, shortened: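 Cells were transfected with reporter units under cis-regulatory promoters, treated with chemicals for 24 h, then lysed for RNA. Reporter transcripts were quantified by RT-PCR and capillary electrophoresis, and activity was fitted bidirectionally against DMSO.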

[2] = ATG_EGR_CIS: Attagene CIS-FACTORIAL HepG2 Assay for human Early Growth Response 1 (EGR1) (AID 2282938); conditions: HepG2 Attagene CIS-FACTORIAL EGR reporter mRNA; actives raise or lower the signal
Procedure, shortened: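 Endogenous TF activity in HepG2 liver cells was gauged through cis-promoter reporter constructs transiently transfected. After 24 h dosing, reporter mRNA was quantified by RT-PCR and capillary electrophoresis, and curves fitted in both directions versus DMSO.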

[3] = ATG_M_19_CIS: Attagene CIS-FACTORIAL HepG2 Assay for M19 Transcription Factor (Internal Marker) (AID 2282939); conditions: HepG2 Attagene CIS-FACTORIAL M19 internal marker reporter; actives raise or lower the signal
Procedure, shortened: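 HepG2 cells transiently transfected with cis-regulated multiplexed reporter units, dosed 24 h. Reporter mRNA quantified by RT-PCR and capillary electrophoresis; internal background marker fitted bidirectionally versus DMSO.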

[4] = ATG_Ets_CIS: Attagene CIS-FACTORIAL HepG2 Assay for human Erythroblast Transformation Specific (ETS) (AID 2282941); conditions: HepG2 ETS cis-reporter transcription, actives raise or lower the signal
Procedure, shortened: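 RT-PCR/capillary electrophoresis fluorescence read-out of reporter mRNA; HepG2 transient multi-reporter transfection; 24 h compound exposure; gain or loss of signal fitted bidirectionally relative to DMSO.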

[5] = target: Hepatocyte nuclear factor 3-beta (Homo sapiens) (UniProt Q9Y261); test: ATG_FoxA2_CIS: Attagene CIS-FACTORIAL HepG2 Assay for human Forkhead box A2 (FOXA2) (AID 2282942); conditions: HepG2 cis-reporter transcription factor activity, 24 h; actives raise or lower the signal
Hepatocyte nuclear factor 3-beta (Homo sapiens), sequence (Q9Y261 whole entry, looked up): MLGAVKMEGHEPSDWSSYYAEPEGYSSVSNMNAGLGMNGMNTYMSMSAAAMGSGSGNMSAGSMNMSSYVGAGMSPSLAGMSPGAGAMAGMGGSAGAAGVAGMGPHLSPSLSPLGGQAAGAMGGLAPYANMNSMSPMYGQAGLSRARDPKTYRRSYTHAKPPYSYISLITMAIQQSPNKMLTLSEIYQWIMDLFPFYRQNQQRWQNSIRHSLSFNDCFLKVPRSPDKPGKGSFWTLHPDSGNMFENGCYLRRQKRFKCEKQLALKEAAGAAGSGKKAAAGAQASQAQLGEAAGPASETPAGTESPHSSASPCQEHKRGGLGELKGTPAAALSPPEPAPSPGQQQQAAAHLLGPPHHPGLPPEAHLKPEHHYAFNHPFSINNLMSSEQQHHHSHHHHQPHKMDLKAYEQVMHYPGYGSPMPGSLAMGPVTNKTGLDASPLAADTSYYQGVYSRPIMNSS
Procedure, shortened: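 Endogenous transcription factor activity was read in HepG2 cells carrying transiently transfected cis-promoter reporter units. After 24 h dosing, reporter mRNA was quantified by RT-PCR and capillary electrophoresis, and values fitted bidirectionally versus DMSO.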

[6] = ATG_FoxO_CIS: Attagene CIS-FACTORIAL HepG2 Assay for human Forkhead box O (FoxO) (AID 2282943); conditions: HepG2 Attagene cis-reporter, FoxO element, mRNA; actives raise or lower the signal
Procedure, shortened: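 HepG2 cells transiently transfected with cis-promoter-driven multiple reporter transcription units; 24 h after chemical dosing, reporter mRNA quantified by RT-PCR, fluorescent primer extension, HpaI digestion and capillary electrophoresis. Bidirectional fitting versus DMSO baseline.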

[7] = ATG_GATA_CIS: Attagene CIS-FACTORIAL HepG2 Assay for human GATA Binding Protein (AID 2282944); conditions: HepG2 GATA cis-element reporter, Attagene multiplex mRNA; actives raise or lower the signal
Procedure, shortened: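 HepG2 cells transiently transfected with multiplexed cis-element reporter units measure endogenous GATA activity; after 24 h compound exposure, reporter mRNA quantified by RT-PCR and capillary electrophoresis. Changes fitted in both directions vs DMSO.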

[8] = ATG_GLI_CIS: Attagene CIS-FACTORIAL HepG2 Assay for human Zinc Finger Protein GLI1 (AID 2282945); conditions: HepG2, Attagene cis-factorial reporter mRNA, GLI element; actives raise or lower the signal
Procedure, shortened: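 HepG2 cells transiently transfected with cis-promoter multiplexed reporter units report endogenous transcription factor activity. After 24 h chemical exposure, reporter mRNA was quantified by RT-PCR, 6-FAM labelling, HpaI digestion and capillary electrophoresis, with bidirectional fitting against DMSO.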

[9] = ATG_ERE_CIS: Attagene CIS-FACTORIAL HepG2 Assay for Estrogen Response Element (ERE) (AID 2282940); conditions: HepG2 ERE cis-reporter, Attagene RNA transcript; actives raise or lower the signal
Procedure, shortened: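 HepG2 cells transiently transfected with multiplexed cis-element reporter units, measuring endogenous transcription factor activity; ERE reporter mRNA quantified after 24 h exposure by RT-PCR, fluorescent labelling, HpaI digestion and capillary electrophoresis. Bidirectional change versus DMSO.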

Row | Structure (SMILES) | outcome [1] | outcome [2] | outcome [3] | outcome [4] | outcome [5] | outcome [6] | outcome [7] | outcome [8] | outcome [9] | AC50 [2] | AC50 [9] | AC50 [6] | AC50 [8] | AC50 [4] | AC50 [5]
1 | CCCCOC(=O)CC(CC(=O)OCCCC)(OC(C)=O)C(=O)OCCCC | inactive | inactive | inactive | inactive | inactive | inactive | inactive | inactive |  |  |  |  |  |  | 
2 | O=C=NCCCCCCN=C=O | inactive |  | inactive | inactive | inactive | inactive | inactive | inactive | inactive |  |  |  |  |  | 
3 | O=C(O)Cc1cc(I)c(Oc2ccc(O)c(I)c2)c(I)c1 | inactive | inactive | inactive | inactive | inactive | inactive | inactive | inactive |  |  |  |  |  |  | 
4 | CC/C(=C(/CC)c1ccc(O)cc1)c1ccc(O)cc1 | inactive |  | inactive | inactive | inactive | inactive |  | inactive |  |  |  |  |  |  | 
5 | O=CCCCC=O | inactive | inactive | inactive | inactive | inactive | inactive |  | inactive | inactive |  |  |  |  |  | 
6 | CCN(Cc1cccc(S(=O)(=O)O)c1)c1ccc(C(=C2C=CC(=[N+](CC)Cc3cccc(S(=O)(=O)O)c3)C=C2)c2ccccc2S(=O)(=O)[O-])cc1 | inactive | inactive | inactive | inactive | inactive | inactive | inactive | inactive | inactive |  |  |  |  |  | 
7 | CN(C)c1ccc(C(=C2C=CC(=[N+](C)C)C=C2)c2ccc(N(C)C)cc2)cc1 | inactive |  | inactive | inactive | inactive | inactive |  | inactive |  | 2.23 µM (active) | 1.01 µM (active) |  |  |  | 
8 | CCCOC(=O)c1cc(O)c(O)c(O)c1 | inactive | inactive | inactive | inactive | inactive | inactive | inactive | inactive |  |  | 12.4 µM (active) |  |  |  | 
9 | Oc1ccccc1 | inactive | inactive | inactive | inactive | inactive | inactive |  | inactive |  |  |  |  |  |  | 
10 | C[C@]12CC[C@@H]3c4ccc(O)cc4CC[C@H]3[C@@H]1CC[C@H]2O | inactive |  | inactive | inactive | inactive | inactive |  | inactive |  |  |  |  |  |  | 
11 | Cc1cn([C@H]2C[C@H](N=[N+]=[N-])[C@@H](CO)O2)c(=O)[nH]c1=O | inactive | inactive | inactive | inactive | inactive | inactive |  | inactive | inactive |  |  |  |  |  | 
12 | CC(O)CC(C)(C)O (configuration not stated) | inactive |  | inactive | inactive | inactive | inactive |  | inactive |  |  |  | 0.0124 µM (active) |  |  | 
13 | CCO[Si](CCCNC(N)=O)(OCC)OCC | inactive |  | inactive | inactive | inactive | inactive |  | inactive | inactive |  |  |  |  |  | 
14 | CCN(Cc1cccnc1)C(=O)c1cccc(Cl)c1[C@]1(C)C(=O)N(Cc2ccc(OC)cc2OC)c2ccc(Cl)cc21 | inactive |  | inactive | inactive | inactive | inactive | inactive | inactive | inactive |  |  |  |  |  | 
15 | CCOC(=O)O[C@H](C)OC(=O)c1ccc2c(c1)cc(C(=O)NC1CCN(C(C)C)CC1)n2Cc1cc(-c2ccc(Cl)s2)on1 | inactive |  | inactive | inactive | inactive | inactive | inactive | inactive |  |  | 33 µM (active) |  |  |  | 
16 | CCCCCCCCOc1ccc(C(=O)c2ccccc2)c(O)c1 | inactive |  | inactive | inactive | inactive | inactive |  | inactive | inactive |  |  |  |  |  | 

Row | Structure (SMILES) | outcome [1] | outcome [2] | outcome [3] | outcome [4] | outcome [5] | outcome [6] | outcome [7] | outcome [8] | outcome [9] | AC50 [2] | AC50 [9] | AC50 [6] | AC50 [8] | AC50 [4] | AC50 [5]
17 | NC(=O)c1nc(-c2cccc(-c3cc(F)ccc3OCC(F)(F)C(F)(F)F)c2)n[nH]1 | inactive |  | inactive | inactive | inactive | inactive | inactive | inactive | inactive | 40.2 µM (active) |  |  |  |  | 
18 | CN1C(=O)N(c2ccccc2Br)Cc2cnc(Nc3ccc4c(c3)OCC(CO)O4)nc21 (configuration not stated) | inactive |  | inactive | inactive | inactive | inactive |  | inactive | inactive | 12.2 µM (active) |  |  |  |  | 
19 | CO[C@H]1/C=C/O[C@@]2(C)Oc3c(C)c(O)c4c(O)c(c(/C=N/N5CCN(C)CC5)c(O)c4c3C2=O)NC(=O)/C(C)=C\C=C\[C@H](C)[C@H](O)[C@@H](C)[C@@H](O)[C@@H](C)[C@H](OC(C)=O)[C@@H]1C | inactive | inactive | inactive | inactive | inactive | inactive | inactive | inactive |  |  |  |  |  |  | 
20 | O=C(OCCCCCCOC(=O)c1ccccc1)c1ccccc1 | inactive | inactive | inactive | inactive | inactive | inactive | inactive | inactive | inactive |  |  |  |  |  | 
21 | CC(C)(c1cc(Br)c(O)c(Br)c1)c1cc(Br)c(O)c(Br)c1 | inactive |  | inactive | inactive | inactive | inactive |  |  |  |  |  | 58 µM (active) | 49.8 µM (active) and 50.8 µM (active) |  | 
22 | Clc1cc(Cl)c2c(c1)N=C1CCCCCN1C2 | inactive |  | inactive | inactive | inactive | inactive | inactive | inactive | inactive |  |  |  |  |  | 
23 | CCCCCCCCCCCCO | inactive | inactive | inactive | inactive | inactive | inactive | inactive | inactive | inactive |  |  |  |  |  | 
24 | CC1(C)NC(=O)N(c2ccc([N+](=O)[O-])c(C(F)(F)F)c2)C1=O | inactive |  | inactive | inactive | inactive | inactive | inactive | inactive |  |  |  |  |  |  | 
25 | CC(C)(O)c1ccc(CNC(=O)c2cccnc2Oc2ccc3nonc3c2)cc1 | inactive | inactive | inactive | inactive | inactive | inactive |  | inactive | inactive |  |  |  |  |  | 
26 | CCCCCc1ccc(N)cc1 | inactive |  | inactive | inactive | inactive | inactive | inactive | inactive |  |  | 15.1 µM (active) [middle of 4 runs] |  |  |  | 
27 | Cc1occc1C(=O)Nc1ccc(C(=O)N2CCC(F)(F)/C(=C\C(=O)N3CCC(N4CCCCC4)CC3)c3ccccc32)cc1 | inactive |  | inactive |  |  | inactive |  | inactive | inactive |  |  |  |  | 55.9 µM (active) | 34.5 µM (active)
28 | Cc1cccc2ccccc12 | inactive |  | inactive | inactive | inactive | inactive |  | inactive | inactive |  | 76.8 µM (active) |  |  |  | 
29 | CN(C)C(=O)C1(N2CCCCC2)CCN(CC[C@@]2(c3ccc(Cl)c(Cl)c3)CN(C(=O)c3ccccc3)CCO2)CC1 | inactive | inactive | inactive | inactive | inactive | inactive |  | inactive | inactive |  |  |  |  |  | 
30 | CC(=O)N1CCN(c2ccc(OC[C@H]3CO[C@](Cn4ccnc4)(c4ccc(Cl)cc4Cl)O3)cc2)CC1 | inactive |  | inactive | inactive | inactive | inactive |  | inactive | inactive |  |  |  |  |  | 
31 | O=C1CCC(C2CCCCC2)CC1 | inactive |  | inactive | inactive | inactive | inactive |  | inactive |  |  |  |  |  | 131 µM (active) | 
32 | CC[C@H](NC(=O)c1cc(F)ccc1NS(=O)(=O)c1cccc2cccnc12)c1ccccc1 | inactive |  | inactive | inactive | inactive | inactive |  | inactive | inactive |  |  |  |  |  | 
